Pol iota inh – blocks human DNA polymerase iota activity. 390,000 tested, 1% active. Q9UNA4. AID 588590. Pol iota fluorescent replication assay, 10 min. Potency, µM (doses to about 115 µM), most hits filed as inhibitors
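Pol iota at 10 nM preincubated 15 min with compounds at room temperature; reaction started with fluorescent substrate, 50 nM final. Fluorescence read kinetically at 0 and 10 min; buffer-only wells as negative control.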
WRN inhibitor – inhibitors of human WRN helicase. Potency, µM (highest dose often 114 µM), actives largely listed as inhibitors. Q14191. AID 651768. 360,000 tested, 0.46% active. WRN helicase unwinding, fluorescent forked duplex, kinetic; note: nearly all actives have a fitted effect of over 55% in size
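Primary qHTS, 1536-well format. 20 nM WRN + compound, 15 min RT; start with 100 nM forked fluorophore/quencher duplex, 2 mM ATP (final); kinetic read ex 525/em 598 nm.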
Pol eta inh-1 – DNA polymerase eta (human) inhibition; Q9Y253; recombinant Pol eta, fluorescent DNA replication assay; 390,000 tested, 1.2% active; Potency, µM (doses to about 114 µM), most hits filed as inhibitors
Target sequence (Q9Y253 whole entry, looked up): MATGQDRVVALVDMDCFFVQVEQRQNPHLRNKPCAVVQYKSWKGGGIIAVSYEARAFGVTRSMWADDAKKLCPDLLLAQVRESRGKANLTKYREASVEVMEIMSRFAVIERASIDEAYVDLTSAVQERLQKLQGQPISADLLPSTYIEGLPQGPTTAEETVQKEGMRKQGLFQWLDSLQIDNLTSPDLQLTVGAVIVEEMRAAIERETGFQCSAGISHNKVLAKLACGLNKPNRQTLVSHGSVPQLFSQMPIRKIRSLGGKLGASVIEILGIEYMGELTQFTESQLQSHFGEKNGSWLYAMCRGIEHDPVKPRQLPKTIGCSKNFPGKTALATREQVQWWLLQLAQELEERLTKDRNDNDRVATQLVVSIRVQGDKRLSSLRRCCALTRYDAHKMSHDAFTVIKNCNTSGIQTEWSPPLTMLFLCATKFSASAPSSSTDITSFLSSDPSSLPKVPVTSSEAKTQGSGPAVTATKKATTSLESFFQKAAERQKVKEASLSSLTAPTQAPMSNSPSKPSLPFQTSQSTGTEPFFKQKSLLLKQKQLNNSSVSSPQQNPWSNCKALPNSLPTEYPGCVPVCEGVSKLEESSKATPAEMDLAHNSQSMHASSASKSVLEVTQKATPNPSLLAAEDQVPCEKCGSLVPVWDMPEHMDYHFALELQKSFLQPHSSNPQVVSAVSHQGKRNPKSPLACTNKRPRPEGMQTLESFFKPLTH
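Pol eta (10 nM) was preincubated with compounds for 15 min at room temperature, after which fluorescent replication substrate (50 nM final) was added to start the reaction. Fluorescence was read kinetically at 0 and 10 min.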
PI5P4Ka inh – PI5P4K alpha (human) kinase inhibition. P48426. PI5P4Kalpha enzyme, ADP-Glo luminescence, 60 min; hits give low values. max response, %. 330,000 tested, 1.2% active. AID 652105; active = max response of -50% or lower; inconclusive = between -30% and -50%; inactive = -30% or higher; note: value at the top dose of about 77 µM
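Luminescence from ADP-Glo served as readout of PI5P4Kalpha activity in a qHTS format. Reaction: enzyme, substrate, compound, ATP at 5 microM final, 60 min at RT.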
Pol kappa inh-1 – blocks human DNA polymerase kappa activity; Potency, µM (top dose mostly 107 µM), actives largely listed as inhibitors; purified Pol kappa, fluorescent DNA synthesis assay, 10 min; 400,000 tested, 0.53% active
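Inhibition of 10 nM Pol kappa is measured by a fluorescent read-out at 0 and 10 min following addition of 50 nM substrate (final), with a 15-min room-temperature compound preincubation.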
POLB inh – blocks human DNA polymerase beta activity; P06746; 340,000 tested, 1.3% active; Pol beta primer extension/strand displacement, fluorescence kinetic; Potency, µM (highest dose often 114 µM), most hits filed as inhibitors
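Pol beta (10 nM) was preincubated with compound for 15 min at room temperature. The reaction was then started with 50 nM substrate and read immediately and after a further 10 min at room temperature.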
GALK confirm – confirmation of human galactokinase (GALK) inhibitors. shares compounds with Pol eta inh-1. purified GALK, Kinase-Glo ATP depletion luminescence. Potency, µM (top dose mostly 115 µM), hits mostly inhibitors. 150 tested, 70% active. AID 2015
GALK redox cs – generates H2O2 by redox cycling, flagging GALK artifacts; shares compounds with Pol eta inh-1; Phenol red-HRP H2O2 redox cycling, absorbance 600 nm; Potency, µM (highest dose often 115 µM), most hits filed as inhibitors; 150 tested, 40% active
HEK293 viability – reduces HEK-293 cell viability in GALK counter-screen; shares compounds with Pol eta inh-1; Potency, µM (top dose mostly 46.1 µM), usual class: inhibitors; 170 tested, 10% active; HEK-293 viability, ATP luminescence (CellTiter-Glo), 24/48 h
Pol kappa inh-2 – Pol kappa (human) inhibition, cherry-pick confirmation | shares compounds with Pol eta inh-1 | purified Pol-kappa, fluorescent strand-displacement substrate | Potency, µM, usual class: inhibitors | 920 tested, 76% active | AID 720501
Pol eta inh-2 – Pol eta (human) inhibition, cherry-pick confirmation; shares compounds with Pol eta inh-1; Pol eta primer extension, TAMRA/BHQ fluorescence, 10 min; Potency, µM, hits mostly inhibitors; 2,600 tested, 64% active; AID 720502
A number is an active result; - = inactive; ? = inconclusive; . = no result shown; [ ] = another dose, or the depositor's remark. Only some compounds are listed: those with a hit (about 2.8% of all), similar ones and a draw of the others. Unless noted, calls come from the whole dose curve; as a rule, active = well fitted curve in the direction sought with a large enough effect; inconclusive = small, poorly fitted or top-dose-only effect, or another doubt; inactive = no such curve, though single readings can be large; an effect the other way counts as inactive or inconclusive.

SMILES	Pol iota inh	WRN inhibitor	Pol eta inh-1	PI5P4Ka inh	Pol kappa inh-1	POLB inh	Pol kappa inh-2	Pol eta inh-2	others
COc1ccc(Br)cc1[C@@H]1Nc2ccc(C(=O)O)cc2[C@@H]2C=CC[C@@H]21	25µM	.	79µM	.	35µM	-	.	30
CCOc1ccc(N(C)C(=O)CCc2nnc3ccc(NCc4ccco4)nn23)cc1	-	-	-	-	-	-	.	.
COC(=O)c1c(NC(=O)Cc2cccs2)sc2c1CCCC2	45µM	?	14µM	?	?	?	.	?
C[C@H](NC(=O)C1CCC(CNC(=O)[C@@H]2CCCN2C(=O)OC(C)(C)C)CC1)C(=O)O (stereo partly drawn)	-	-	-	-	-	-	.	.	GALK confirm=-;GALK redox cs=-;HEK293 viability=-
COc1cc2ccccc2cc1C(=O)NC(=S)Nc1cccc(C(=O)O)c1	?	?	45µM	-	-	28µM	.	?
Cc1c(Cl)cnc(NC(=O)COC(=O)[C@H](C)NC(=O)c2ccccc2)c1Cl	?	-[11.6 µM]	50µM	-	-	.	?	?
CSc1nsc(/C=C/Nc2ccc(F)cc2F)c1C#N	-	-	-	-	-	-	.	.
NC(=S)N/N=C/c1ccc(-c2ccc(Cl)c(Cl)c2)o1	-	-	?	-	-	-	.	.
O=C(c1ccc2c(c1)N(Cc1c(F)cccc1Cl)C(=O)c1ccccc1S2)N1CCOCC1	-	.	-	.	-	-	.	.
Cc1cc[n+](CC(=O)c2ccc(F)cc2)c2ccccc12	-	.	.	.	-	.	.	.
C#CCN1C(=O)S/C(=C\c2ccc(-c3ccc(Cl)c(C(=O)O)c3)o2)C1=O	?	-[11.6 µM]	14µM	?	35µM	?	.	?
O=C(CN1C(=O)C2CCCCN2c2ccc(C(=O)N3CCCC3)cc21)NCc1cccc(Cl)c1 (stereo not drawn)	-	.	?	.	-	-	.	.
O=C(O)c1cc([N+](=O)[O-])ccc1-c1ccc([N+](=O)[O-])cc1C(=O)O	.	-[11.6 µM]	20µM	-	.	.	3.8	60
CCOc1ccc(C(=O)c2cn(CC(=O)Nc3cc(OC)cc(OC)c3)c3ccc(F)cc3c2=O)cc1	?	.	?	.	-	14.1µM	?	.
COc1ccccc1/C=C1\SC(=S)N(CCC(=O)Nc2ccc(C(=O)O)c(O)c2)C1=O	?	-[11.6 µM]	35.5µM	?	-	79.4µM	?	?
COc1ccc(/C=C2\SC(=O)N(CCCC(=O)Nc3ccc(C(=O)O)cc3)C2=O)cc1	.	-	-	-	.	.	.	.
CCOc1ccccc1-c1n[nH]c(=S)o1	-	-	-	.	-	-	.	.
O=C1c2cccc3cccc(c23)C(=O)N1c1ccc2ncccc2c1	?	79.4µM	?	-	?	31.6µM	?	.
COc1ccccc1N1CCN(C(=O)CSc2nnc(C)n2C2CC2)CC1	-	-	-	-	-	.	.	.
CSc1cccc(N2CC(C(=O)N(CC(C)C)c3c(N)n(Cc4ccccc4)c(=O)[nH]c3=O)CC2=O)c1 (stereo not drawn)	?	-[11.6 µM]	25µM	-	?	.	.	?
CC1(CC(=O)N/N=C/c2cc([N+](=O)[O-])c(O)cc2O)OCCO1	?	?	22µM	-64	?	4.5µM	.	?
Cc1ccc(-n2c(SCC(=O)NCc3ccccc3)nc3n[nH]c(C)c3c2=N)cc1Cl	?	.	-	.	-	-	.	.
NC1(c2ccc(-c3nc4ccn5c(=O)[nH]nc5c4cc3-c3ccccc3)cc2)CCC1	-	.	.	.	-	.	.	.
O=C(COC(=O)c1cccc(S(=O)(=O)N2CCOCC2)c1)NC1CCCCC1	.	-	-	-	.	.	.	.
CCC(=O)N(Cc1cc(=O)[nH]c2ccccc12)c1ccc(OC)cc1	-	-	-	-	-	-	.	.
SMILES	Pol iota inh	WRN inhibitor	Pol eta inh-1	PI5P4Ka inh	Pol kappa inh-1	POLB inh	Pol kappa inh-2	Pol eta inh-2	others
O=C(N/N=C/c1ccc(O)c(O)c1)c1ccc(-n2cnnn2)cc1	45µM	-[11.6 µM]	22µM	-	79µM	.	.	?
O=C(COC(=O)c1ccc([N+](=O)[O-])o1)Nc1ncc(Cl)cc1Cl	?	?	22.4µM	-	-	.	.	?
N=C1/C(=C\c2coc3ccccc3c2=O)C(=O)N=C2SC(c3ccncc3)=NN12	?	22µM	2.8µM	-74	7.9µM	?	.	.	GALK confirm=21µM;GALK redox cs=-;HEK293 viability=-
Cc1c(C(=O)Nc2cccc(F)c2)oc2c1-c1nn(Cc3c(F)cccc3Cl)cc1CC2	-	.	89µM	.	-	-	47	.
COc1ccc(OCC(O)CN2CC(C)OC(C)C2)cc1 (stereo not drawn)	-	-	-	-	-	-	.	.
CC(=O)Oc1cccc(/C=c2\sc3nc(-c4ccco4)nn3c2=O)c1	?	?	13µM	-	?	22µM	.	48
CCC[n+]1cn(/C(C(=S)Nc2cccc(Cl)c2C)=C(/[O-])c2ccc(OC)c(OC)c2)c2ccccc21	-	-	-	-	-	-	.	.
COc1ccc(Br)cc1/C=N/NC(=O)c1ccc(COc2ccc3c(c2)CCC3)o1	-	-	-	-	-	-	.	.
O=C(O)COc1ccccc1/C=C1\SC(=S)N(/N=C/c2ccccc2O)C1=O	?	?	22µM	-	-	-	75	48
COc1ccc(-n2cc(-c3ccccc3)c3c(N4CCN(CCO)CC4)ncnc32)cc1	-	-	-	.	-	-	.	.	GALK confirm=-;GALK redox cs=-;HEK293 viability=-
O=C(COC(=O)c1ccc(C(F)(F)F)cc1)NC(=O)C1CCCCC1	-	.	.	.	-	.	.	.
CCOC(=O)N/N=C\C=C\c1ccco1	?	-[11.6 µM]	79.4µM	-	-	?	.	75.7
COCOCCn1cc(CN2CCS(=O)(=O)N(Cc3ccc(-c4ccc(F)cc4)cc3)C(CC(C)C)C2=O)nn1 (stereo not drawn)	.	-	?	-	.	.	.	.

From PubChem
